# PubChem BioAssay AID1159580 (chemical genetic matrix, 2015)
# Hit rate of the full screen: of about 5,500 compounds, about 2,000 (36%) were called active. Not shown: some 18% with an inconclusive outcome. The list shows a part of the results. A number with no mark means an inactive call. Cut-off read from the data, not from the text of the source: active = normalized growth mostly below about 0.91 (no sharp cut-off); inconclusive = no clear call, values can overlap the other calls; inactive = mostly above about 0.92.
# Test: chemical genetic growth profiling, strain panel (AID 1159580);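 note: tested at 20 µM; growth read once vehicle control cultures reached saturation at 30 °C; 1 = growth at the plate median or of vehicle wells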
# Details: growth OD
structure (smiles),measurement,setting,value
CCCCCCCCCCCCC[N+](C)(C)Cc1ccccc1,normalized growth,"S. cerevisiae deletion strains, locus YNL067W, strain RPL9B, stronger effect = lower value",0.0494 (active)
same,normalized growth,"S. cerevisiae deletion strains, locus YNL071W, strain lat1, stronger effect = lower value",0.0572 (active)
same,normalized growth,"S. cerevisiae deletion strains, locus YNL128W, strain TEP1, stronger effect = lower value",0.0628 (active)
same,normalized growth,"S. cerevisiae deletion strains, locus YNL153C, strain GIM3, stronger effect = lower value",0.0486 (active)
same,normalized growth,"S. cerevisiae deletion strains, locus YNL183C, strain NPR1, stronger effect = lower value",-0.00105 (active)
same,normalized growth,"S. cerevisiae deletion strains, locus YNL209W, strain ssb2, stronger effect = lower value",0.0596 (active)
same,normalized growth,"S. cerevisiae deletion strains, locus YNL233W, strain BNI4, stronger effect = lower value",0.0559 (active)
same,normalized growth,"S. cerevisiae deletion strains, locus YNL248C, strain rpa49, stronger effect = lower value",0.0866 (active)
same,normalized growth,"S. cerevisiae deletion strains, locus YNL250W, strain rad50, stronger effect = lower value",0.107 (active)
same,normalized growth,"S. cerevisiae deletion strains, locus YNL271C, strain bni1, stronger effect = lower value",0.0664 (active)
same,normalized growth,"S. cerevisiae deletion strains, locus YNL298W, strain CLA4, stronger effect = lower value",0.0607 (active)
same,normalized growth,"S. cerevisiae deletion strains, locus YNL307C, strain MCK1, stronger effect = lower value",0.0673 (active)
same,normalized growth,"S. cerevisiae deletion strains, locus YNL322C, strain KRE1 (second series), stronger effect = lower value",0.0716 (active)
same,normalized growth,"S. cerevisiae deletion strains, locus YNR049C, strain mso1, stronger effect = lower value",0.0569 (active)
same,normalized growth,"S. cerevisiae deletion strains, locus YNR052C, strain pop2, stronger effect = lower value",0.0607 (active)
same,normalized growth,"S. cerevisiae deletion strains, locus YOL006C, strain TOP1, stronger effect = lower value",0.101 (active)
same,normalized growth,"S. cerevisiae deletion strains, locus YOL012C, strain htz1",0.22
same,normalized growth,"S. cerevisiae deletion strains, locus YOL147C, strain pex11, stronger effect = lower value",0.0664 (active)
same,normalized growth,"S. cerevisiae deletion strains, locus YOR001W, strain rrp6, stronger effect = lower value",0.0665 (active)
same,normalized growth,"S. cerevisiae deletion strains, locus YOR061W, strain CKA2, stronger effect = lower value",0.0452 (active)
same,normalized growth,"S. cerevisiae deletion strains, locus YOR069W, strain VPS5, stronger effect = lower value",0.0467 (active)
same,normalized growth,"S. cerevisiae deletion strains, locus YOR070C, strain gyp1, stronger effect = lower value",0.0668 (active)
same,normalized growth,"S. cerevisiae deletion strains, locus YOR080W, strain dia2, stronger effect = lower value",0.0657 (active)
same,normalized growth,"S. cerevisiae deletion strains, locus YOR083W, strain WHI5, stronger effect = lower value",0.0673 (active)
same,normalized growth,"S. cerevisiae deletion strains, locus YOR106W, strain vam3, stronger effect = lower value",0.0651 (active)
same,normalized growth,"S. cerevisiae deletion strains, locus YOR136W, strain idh2, stronger effect = lower value",0.0728 (active)
same,normalized growth,"S. cerevisiae deletion strains, locus YOR144C, strain elg1, stronger effect = lower value",0.0629 (active)
same,normalized growth,"S. cerevisiae deletion strains, locus YOR184W, strain ser1, stronger effect = lower value",0.0779 (active)
same,normalized growth,"S. cerevisiae deletion strains, locus YOR231W, strain MKK1, stronger effect = lower value",0.103 (active)
same,normalized growth,"S. cerevisiae deletion strains, locus YOR265W, strain rbl2, stronger effect = lower value",0.0552 (active)
same,normalized growth,"S. cerevisiae deletion strains, locus YOR270C, strain vph1, stronger effect = lower value",0.0971 (active)
same,normalized growth,"S. cerevisiae deletion strains, locus YOR290C, strain snf2, stronger effect = lower value",0.0603 (active)
same,normalized growth,"S. cerevisiae deletion strains, locus YOR316C, strain cot1, stronger effect = lower value",0.0576 (active)
same,normalized growth,"S. cerevisiae deletion strains, locus YPL051W, strain arl3, stronger effect = lower value",0.0609 (active)
same,normalized growth,"S. cerevisiae deletion strains, locus YPL055C, strain LGE1, stronger effect = lower value",0.0695 (active)
same,normalized growth,"S. cerevisiae deletion strains, locus YPL078C, strain atp4, stronger effect = lower value",0.0642 (active)
same,normalized growth,"S. cerevisiae deletion strains, locus YPL106C, strain sse1, stronger effect = lower value",0.0953 (active)
same,normalized growth,"S. cerevisiae deletion strains, locus YPL240C, strain hsp82, stronger effect = lower value",0.0558 (active)
same,normalized growth,"S. cerevisiae deletion strains, locus YPL256C, strain CLN2, stronger effect = lower value",0.111 (active)
same,normalized growth,"S. cerevisiae deletion strains, locus YPR119W, strain clb2, stronger effect = lower value",0.0637 (active)
same,normalized growth,"S. cerevisiae deletion strains, locus YPR141C, strain kar3, stronger effect = lower value",0.0734 (active)
same,normalized growth,"S. cerevisiae deletion strains, locus YPR163C, strain tif3, stronger effect = lower value",0.0705 (active)
same,normalized growth,"S. cerevisiae deletion strains, locus YPR167C, strain met16, stronger effect = lower value",0.063 (active)
same,normalized growth,"S. cerevisiae deletion strains, strain wtn01, stronger effect = lower value",0.067 (active)
same,normalized growth,"S. cerevisiae strains, strain wild type, stronger effect = lower value",0.0467 (active)
